# Laboratory results from the supplement of paper PMC9694430.
# Values joined by “and” are separate entries in the source; they are usually repeats but may differ in a detail not shown here. Equal values may be shown once.
# Legend:
# Experiment in all cases: thermal shift delta Tm vs DMSO control; higher = stronger stabilization (binding)
# Settings in all cases: 12.5 µM; protein concentration 2 µM
# [1] = system: LOC_OS01G57100-cb003
# In short: (§1)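 Thermal shift values come from differential scanning fluorimetry on purified rice kinase domains made in E. coli, with melting temperatures obtained from Boltzmann fits. Samples of 19.5 μl held 2 μM kinase, 100 mM potassium phosphate pH 7.5, 150 mM NaCl, 10% glycerol, 5 × SYPRO Orange and compound in DMSO, and were heated from 25°C to 95°C at 0.05°C/s. Each shift is a triplicate mean relative to the DMSO-only protein sample.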
# [2] = system: LOC_OS01G60330-cb001
# In short: as §1
# [3] = system: LOC_OS01G60700-cb002
# In short: as §1
# [4] = system: LOC_OS01G63280-cb003
# In short: as §1
# [5] = system: LOC_OS01G67340-cb003
# In short: as §1
# [6] = system: LOC_OS01G70970-cb002
# In short: as §1
# [7] = system: LOC_OS02G07810-cb001
# In short: as §1
# [8] = system: LOC_OS02G08530-cb003
# In short: as §1
# [9] = system: LOC_OS02G14120-cb001
# In short: as §1
# [10] = system: LOC_OS02G17970-cb001
# In short: as §1
# 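Note: purified Escherichia coli-expressed rice kinase domain construct.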
Structure (SMILES),thermal shift delta Tm [1],thermal shift delta Tm [2],thermal shift delta Tm [3],thermal shift delta Tm [4],thermal shift delta Tm [5],thermal shift delta Tm [6],thermal shift delta Tm [7],thermal shift delta Tm [8],thermal shift delta Tm [9],thermal shift delta Tm [10]
CCOc1cc(N2CCC(O)CC2)ccc1Nc1ncc2c(n1)N(C)c1ccccc1C(=O)N2C,1.56 °C,0.82 °C,1.24 °C,-0.13 °C,-0.04 °C,0.52 °C,0.39 °C,0.9 °C,-0.64 °C,0.7 °C
O=C(NOC[C@H](O)CO)c1ccc(F)c(F)c1Nc1ccc(I)cc1F,0.81 °C,1.22 °C,1.23 °C,0.57 °C,0.04 °C,0.46 °C,1.39 °C,1.15 °C,1.04 °C,0.52 °C
Nc1ncc(-c2ccnc(Nc3ccncc3)n2)c(CC2CC2)n1,0.51 °C,1.45 °C,1.53 °C,0.58 °C,0.33 °C,0.37 °C,0.77 °C,0.52 °C,3.13 °C,2.16 °C
O=C(Nc1c[nH]nc1-c1nc2ccc(CN3CCOCC3)cc2[nH]1)NC1CC1,0.91 °C,11.9 °C,1.09 °C,5.34 °C,1.94 °C,7.9 °C,0.64 °C,3.3 °C,11.9 °C,0.14 °C
CO[C@@H](C)Cn1c(=O)n(C)c2cnc3ccc(-c4cncc(C(C)(C)O)c4)cc3c21,1.94 °C,0.57 °C,1.37 °C,0.84 °C,0.62 °C,0.44 °C,0.65 °C,1.76 °C,2.83 °C,0.61 °C
COc1ccc(Cl)c(Nc2nc3ccccc3nc2NS(=O)(=O)c2cccc(NC(=O)C(C)(C)N)c2)c1 [Pilaralisib (XL147)],0.77 °C,3.02 °C,0.4 °C,2.27 °C,2 °C,1.26 °C,1.84 °C,0.06 °C,-0.43 °C,1.12 °C
O=C1c2ccc(Nc3ccc(F)cc3F)cc2CCc2ccc(OC[C@H](O)CO)cc21 [Skepinone-L],1.15 °C,1.18 °C,0.79 °C,0.21 °C,0.84 °C,0.42 °C,-0.07 °C,0.85 °C,0.72 °C,0.17 °C
NC(=O)c1ccc2nc(-c3ccc(Oc4ccc(Cl)cc4)cc3)[nH]c2c1 [Chk2 Inhibitor II (BML-277)],-0.91 °C,1.95 °C,-0.56 °C,0.87 °C,1.05 °C,0.31 °C,-0.29 °C,0.5 °C,0.13 °C,1.17 °C
COc1cc2ncnc(Sc3nnc(C)s3)c2cc1OC,0.73 °C,0.26 °C,0.74 °C,-0.21 °C,0.41 °C,-0.08 °C,-0.06 °C,0.96 °C,2.55 °C,-0.07 °C
OC1CCC(Oc2cccc3cnc(Nc4ccc5nc[nH]c5c4)nc23)CC1 (stereo not given),1.84 °C,13.9 °C,-0.02 °C,4.52 °C,5.84 °C,8.36 °C,-0.24 °C,4.55 °C,11.4 °C,0.06 °C
Cc1nc(N)sc1-c1ccnc(Nc2ccc(N3CCOCC3)cc2)n1,1.88 °C,3.15 °C,0.88 °C,0.17 °C,-0.01 °C,1.58 °C,0.79 °C,2.22 °C,8.9 °C,-0.16 °C
Nc1cccc(S(=O)(=O)N2CCCN(S(=O)(=O)c3ccc4c(c3)OCCO4)CC2)c1,0.46 °C,0.53 °C,0.59 °C,-0.02 °C,0.27 °C,0.17 °C,0.54 °C,0.32 °C,0.21 °C,0.7 °C
Cc1cc(Nc2cc(CN3CCOCC3)c3nc(C)c(Cc4ccc(Cl)cc4F)n3n2)n[nH]1,0.41 °C,3.94 °C,-0.8 °C,0.12 °C,1.73 °C,1.25 °C,0.19 °C,0.8 °C,8.86 °C,-0.03 °C
CCNC(=O)C#Cc1ccc2c(C(=Nc3ccc(CN(C)C)cc3)c3ccccc3)c(O)[nH]c2c1,-0.26 °C,0.78 °C,0.32 °C,0.72 °C,1.01 °C,13.4 °C,0.15 °C,2.16 °C,0.91 °C,0.63 °C
CC(C)c1c2cc(-c3ccnc(NC4CCC(NC5CCOCC5)CC4)n3)ccc2nn1C (stereo not given),0.61 °C,0.07 °C,0.86 °C,0.36 °C,0.46 °C,0.29 °C,0.41 °C,1.38 °C,4.79 °C,0.57 °C
Cc1cc(Nc2ncc(Cl)c(Nc3ccccc3S(=O)(=O)C(C)C)n2)c(OC(C)C)cc1C1CCNCC1 [Ceritinib (LDK378)],1.94 °C,0.68 °C,1.4 °C,0.34 °C,0.19 °C,0.94 °C,0.36 °C,5.56 °C,1.28 °C,0.2 °C
CNC(=O)c1cccc(-c2ccc3c(N4CCOC[C@@H]4C)nc(N4CCOC[C@@H]4C)nc3n2)c1 [Vistusertib (AZD2014)],0.66 °C,0.59 °C,0.1 °C,0.16 °C,0.54 °C,0.23 °C,0.11 °C,1.58 °C,0 °C,-0.08 °C
CC(C)(C)c1cnc(CSc2cnc(NC(=O)C3CCNCC3)s2)o1,0.61 °C,1.41 °C,1.28 °C,0.71 °C,-0.45 °C,0.26 °C,0.43 °C,0.72 °C,0.42 °C,-0.01 °C

Structure (SMILES),thermal shift delta Tm [1],thermal shift delta Tm [2],thermal shift delta Tm [3],thermal shift delta Tm [4],thermal shift delta Tm [5],thermal shift delta Tm [6],thermal shift delta Tm [7],thermal shift delta Tm [8],thermal shift delta Tm [9],thermal shift delta Tm [10]
C[C@@H]1CCN(C(=O)CC#N)C[C@@H]1N(C)c1ncnc2[nH]ccc12,1.55 °C and 1.07 °C,0.87 °C and 1.25 °C,0.98 °C and 1.64 °C,0.28 °C and 0.78 °C,0.15 °C and 0.3 °C,0.37 °C and 0.59 °C,0.22 °C and 0.98 °C,0.94 °C and 0.96 °C,0.97 °C and 0.47 °C,0 °C and 1.09 °C
CC1(C)OC(=O)C=C[C@]2(C)[C@H]3CC[C@@]4(C)[C@H](c5ccoc5)OC(=O)[C@H]5O[C@]54[C@]3(C)C(=O)C[C@@H]12 [Obacunone],1.14 °C,0.6 °C,0.14 °C,0.26 °C,0.19 °C,0.13 °C,0.27 °C,0.44 °C,0.92 °C,0.03 °C
CCS(=O)(=O)Nc1ccc2c(c1)/C(=C(/Nc1ccc(CN3CCCCC3)cc1)c1ccccc1)C(=O)N2 [Hesperadin],1.29 °C,4.08 °C,0.7 °C,1.11 °C,6.7 °C,9.09 °C,1.1 °C,5.73 °C,13 °C,0.3 °C
O=C(/C=C/c1ccc(O)c(O)c1)c1ccc(O)cc1O [Butein],4.85 °C,7.74 °C,1.12 °C,17.7 °C,7.74 °C,2.95 °C,1.6 °C,1.81 °C,4.14 °C,3.5 °C
Cc1ccccc1CN1C2=NCCN2C(=O)C2=C1CCN(Cc1ccccc1)C2 [TIC10 Analogue],1.53 °C,0.24 °C,1.04 °C,0.12 °C,-0.3 °C,0.36 °C,0.85 °C,1.02 °C,-0.11 °C,0.86 °C
COc1cc2/c(=N/c3ccc(Br)cc3F)nc[nH]c2cc1OCC1CCN(C)CC1 [Vandetanib (ZD6474)],0.28 °C,0.67 °C,1.17 °C,0.47 °C,1.64 °C,0.33 °C,0.65 °C,2.65 °C,10.4 °C,0.76 °C
COc1cc2nccc(Oc3ccc(NC(=O)NC4CC4)c(Cl)c3)c2cc1C(N)=O [Lenvatinib (E7080)],-0.21 °C,1.52 °C,1.38 °C,0.36 °C,-0.21 °C,0.67 °C,0.65 °C,1.11 °C,0.02 °C,0.27 °C
O=c1nc(N2CCOCC2)oc2c(-c3cccc4c3sc3ccccc34)cccc12,1.63 °C,-0.13 °C,-0.9 °C,-1.32 °C,-1.09 °C,-0.38 °C,-1.31 °C,0.23 °C,0.11 °C,-0.76 °C
COc1ccc(COc2cc3oc(=O)c4cc(C(C)O)ccc4c3cc2OC)cc1 (stereo not given) [Palomid 529 (P529)],2.39 °C,1.07 °C,1.23 °C,0.19 °C,0.25 °C,0.51 °C,0.98 °C,1.87 °C,1.04 °C,0.5 °C
CN1CCN(C2CCN(C(=O)Nc3cc(Oc4ccc(NC(=O)C5(C(=O)Nc6ccc(F)cc6)CC5)c(F)c4)ccn3)CC2)CC1 [Golvatinib (E7050)],0.49 °C,0.6 °C,1.6 °C,0.78 °C,0.24 °C,0.6 °C,0.4 °C,0.79 °C,0.6 °C,2.14 °C
CC1(COc2ccc3c(c2)ncn3-c2ccc3cccc(N4CCC(N)CC4)c3n2)COC1,1.84 °C,0.86 °C,0.41 °C,0.93 °C,3.44 °C,7.9 °C,0.2 °C,3.47 °C,11.5 °C,0.58 °C
"Cc1cc(C(=O)Nc2nc3cccc(Cl)c3n2[C@@H]2CCCCN(C(=O)/C=C/CN(C)C)C2)ccn1 [Nazartinib (EGF816, NVS-816)]",1.05 °C,1.72 °C,1.17 °C,0.35 °C,1.06 °C,0.93 °C,0.98 °C,2.18 °C,1.69 °C,1.28 °C
Cc1cccc(CC(=O)N2CCc3c2ccc(-c2cn(C)c4ncnc(N)c24)c3F)n1,1.41 °C,0.28 °C,1.1 °C,5.6 °C,3.56 °C,0.24 °C,0.39 °C,0.71 °C,1.09 °C,1.12 °C
Cc1ccc(Nc2nccc(N(C)c3ccc4c(C)n(C)nc4c3)n2)cc1S(N)(=O)=O,0.87 °C,4.66 °C,1.25 °C,0.81 °C,0.74 °C,0.44 °C,1.5 °C,1.68 °C,3.21 °C,0.47 °C
Oc1ccc(-c2nc(-c3ccc(F)cc3)c(-c3ccncc3)[nH]2)cc1,1.5 °C,0.98 °C,2.02 °C,0.47 °C,-0.26 °C,0.63 °C,1.96 °C,1.58 °C,0.99 °C,1.05 °C
Cc1ccc(-n2nc(C(C)(C)C)cc2NC(=O)NCc2cc(F)ccc2Oc2ccc3c(cnn3CCO)c2)cc1 [Pexmetinib (ARRY-614)],1.23 °C,2 °C,0.83 °C,6.58 °C,0.87 °C,0.6 °C,0.69 °C,0.78 °C,4.57 °C,1.52 °C
C[C@@H]1COCCN1c1cc(=O)n2c(n1)N(Cc1cncc(Cl)c1)[C@H](C(F)(F)F)CC2,1.19 °C,1.13 °C,1.05 °C,0.61 °C,0.35 °C,0.33 °C,0.77 °C,0.7 °C,0.82 °C,1.7 °C
